Laboratory results taken from publication PMC9911399, “Two distinct binding modes provide the RNA-binding protein RbFox with extraordinary sequence specificity”.
Numbering of substitutions follows the chain as printed; changes in the protein carry UniProt numbers. Over roughly 16,000 sequences, “ka relative to ugcaugu” has its median near 0.0091; the highest 2% begin near 0.032. For the sample, the highest values were picked, then their nearest neighbours and some sequences at random.

T1: RBFOX1 RRM (Homo sapiens, UniProt Q9NWB1 109-208)
T1 sequence: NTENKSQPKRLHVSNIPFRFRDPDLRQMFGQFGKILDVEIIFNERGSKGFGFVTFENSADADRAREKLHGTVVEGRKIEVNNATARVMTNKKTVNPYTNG

B1: CAGGUUU (DNA:RNA)
RNA: GGGAGACCGGAAUUCAGAUUGUCCCAGGUUUUUAAAUCCCGUCGUAGCCACCA
DNA 1: CAATCTGAATTCCGGTCTCCC
DNA 2: TGGTGGCTACGACGGGATT
B2: CGCCAGG (DNA:RNA)
RNA: B1 RNA with A26G, G27C, G28C, U29A, U30G, U31G
DNA 1: CAATCTGAATTCCGGTCTCCC
DNA 2: TGGTGGCTACGACGGGATT
B3: GGGAAGC (DNA:RNA)
RNA: B1 RNA with C25G, A26G, G28A, U29A, U30G, U31C
DNA 1: CAATCTGAATTCCGGTCTCCC
DNA 2: TGGTGGCTACGACGGGATT
B4: GGGAACU (DNA:RNA)
RNA: B1 RNA with C25G, A26G, G28A, U29A, U30C
DNA 1: CAATCTGAATTCCGGTCTCCC
DNA 2: TGGTGGCTACGACGGGATT
B5: GGGAGCU (DNA:RNA)
RNA: B1 RNA with C25G, A26G, G28A, U29G, U30C
DNA 1: CAATCTGAATTCCGGTCTCCC
DNA 2: TGGTGGCTACGACGGGATT
B6: CGGAGCU (DNA:RNA)
RNA: B1 RNA with A26G, G28A, U29G, U30C
DNA 1: CAATCTGAATTCCGGTCTCCC
DNA 2: TGGTGGCTACGACGGGATT
B7: GGAGCUU (DNA:RNA)
RNA: B1 RNA with C25G, A26G, G27A, U29C
DNA 1: CAATCTGAATTCCGGTCTCCC
DNA 2: TGGTGGCTACGACGGGATT
B8: GGGGAGC (DNA:RNA)
RNA: B1 RNA with C25G, A26G, U29A, U30G, U31C
DNA 1: CAATCTGAATTCCGGTCTCCC
DNA 2: TGGTGGCTACGACGGGATT
B9: GGAAGCU (DNA:RNA)
RNA: B1 RNA with C25G, A26G, G27A, G28A, U29G, U30C
DNA 1: CAATCTGAATTCCGGTCTCCC
DNA 2: TGGTGGCTACGACGGGATT
B10: CGGAACU (DNA:RNA)
RNA: B1 RNA with A26G, G28A, U29A, U30C
DNA 1: CAATCTGAATTCCGGTCTCCC
DNA 2: TGGTGGCTACGACGGGATT
B11: CGGAAGC (DNA:RNA)
RNA: B1 RNA with A26G, G28A, U29A, U30G, U31C
DNA 1: CAATCTGAATTCCGGTCTCCC
DNA 2: TGGTGGCTACGACGGGATT
B12: GGAACUU (DNA:RNA)
RNA: B1 RNA with C25G, A26G, G27A, G28A, U29C
DNA 1: CAATCTGAATTCCGGTCTCCC
DNA 2: TGGTGGCTACGACGGGATT
B13: GGAGAGC (DNA:RNA)
RNA: B1 RNA with C25G, A26G, G27A, U29A, U30G, U31C
DNA 1: CAATCTGAATTCCGGTCTCCC
DNA 2: TGGTGGCTACGACGGGATT
B14: CGGGAGC (DNA:RNA)
RNA: B1 RNA with A26G, U29A, U30G, U31C
DNA 1: CAATCTGAATTCCGGTCTCCC
DNA 2: TGGTGGCTACGACGGGATT

Biological target: T1, RBFOX1 RRM
Experiment: EMSA; HiTS-Eq, 1 nM pool, 10 min; buffer printed only for the single-RNA assays: 10 mM Tris pH 7.5, 150 mM NaCl, 3.4 mM EDTA, 0.001% NP-40, 30 C
Details: tags: His6 N-terminal (pET28a); label: 5' 32P
In short: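 Purified RbFox RRM (wild type or mutant) was equilibrated for 10 min in 50 µL with 1 nM of a 5′-radiolabelled pool of RNA with 7 randomized nucleotides, its flanks annealed to DNA oligonucleotides, across increasing protein concentrations. Free RNA was separated by 8% native PAGE, excised, reverse-transcribed, PCR-barcoded and sequenced on an Illumina HiSeq 2500. Relative association constants came from read-count changes of each variant against the control reaction, normalised to the cognate motif.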

Binder	binding signal
B1	0.0116 KA relative to UGCAUGU
B2	0.0105 KA relative to UGCAUGU
B3	0.036 KA relative to UGCAUGU
B4	0.0404 KA relative to UGCAUGU
B5	0.035 KA relative to UGCAUGU
B6	0.0245 KA relative to UGCAUGU
B7	0.0232 KA relative to UGCAUGU
B8	0.0326 KA relative to UGCAUGU
B9	0.0135 KA relative to UGCAUGU
B10	0.0254 KA relative to UGCAUGU
B11	0.0209 KA relative to UGCAUGU
B12	0.0138 KA relative to UGCAUGU
B13	0.0169 KA relative to UGCAUGU
B14	0.0286 KA relative to UGCAUGU
